Shown are actives, neighbours in structure and some others; about 2.4% of the full set was active somewhere.
Pol beta inh: blocks human DNA polymerase beta activity; P06746; 340,000 compounds, 1.3% hits; Pol beta primer extension/strand displacement, fluorescence kinetic; Potency, µM (highest dose often 114 µM), without a hit: top-dose activity change, negative = inhibition, hits mostly inhibitors; also: % is scaled to controls: 0 for no effect and ±100 for the full control effect
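10 nM enzyme + cpd, 15 min RT; start with substrate 50 nM final; read 0 min and after 10 min RT. Corrected, normalized data; 4-parameter Hill curve fit.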
APE1 inh: blocks human APE1 abasic DNA cleavage; recombinant APE1, TAMRA/BHQ-2 abasic DNA cleavage fluorescence; P27695; Potency, µM (series often up to 65.8 µM), inactives show at the top dose activity change, negative = inhibition, most hits filed as inhibitors; 350,000 compounds, 0.35% hits;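 also: plate controls were vehicle for no effect and reference inhibitor for full effect; nearly all actives have a fitted effect of over 55% in size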
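Enzyme (0.75 nM final) and test compound are incubated 15 min at room temperature before adding 50 nM quenched THF abasic-site duplex. Cleavage dequenches TAMRA, followed at 525/598 nm over three reads one minute apart.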
Pol kappa inh: DNA polymerase kappa (human) inhibition; purified Pol kappa, fluorescent DNA synthesis assay, 10 min; Potency, µM (highest dose often 107 µM), for inactives: at the highest dose activity, negative = inhibition, usual class: inhibitors; 400,000 compounds, 0.53% hits; Q9UBT6; also: % is scaled to controls: 0 for no effect and ±100 for the full control effect
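10 nM Pol kappa was preincubated with compounds for 15 min at room temperature. Reaction started with 50 nM (final) substrate. Fluorescence read kinetically at 0 and 10 min.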
Pol eta inh: inhibitors of human DNA polymerase eta | Potency, µM (series often up to 114 µM), for the others: top-dose activity change, negative = inhibition, most hits filed as inhibitors | Q9Y253 | AID 588591 | 390,000 compounds, 1.2% hits | recombinant Pol eta, fluorescent DNA replication assay; also: % is scaled to controls: 0 for no effect and ±100 for the full control effect
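Pol eta (10 nM) was preincubated with compounds for 15 min at room temperature, after which fluorescent replication substrate (50 nM final) was added to start the reaction. Fluorescence was read kinetically at 0 and 10 min.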
Pol iota inh: blocks human DNA polymerase iota activity | Q9UNA4 | Pol iota fluorescent replication assay, 10 min | Potency, µM (titrated, usually from 115 µM), for inactives: top-dose activity, negative = inhibition, usual class: inhibitors | 390,000 compounds, 1% hits
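Pol iota at 10 nM preincubated 15 min with compounds at room temperature; reaction started with fluorescent substrate, 50 nM final. Fluorescence read kinetically at 0 and 10 min; buffer-only wells as negative control.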
GLS inhibitor: glutaminase GLS (human) inhibition. 410,000 compounds, 0.21% hits. Potency, µM (top dose mostly 45.5 µM), inactives show at the highest dose activity change, negative = inhibition, usual class: inhibitors. AID 624170. GLS enzymatic activity, qHTS titration; also: % is scaled to controls: 0 for no effect and ±100 for the full control effect
Target sequence (O94925 whole entry, looked up): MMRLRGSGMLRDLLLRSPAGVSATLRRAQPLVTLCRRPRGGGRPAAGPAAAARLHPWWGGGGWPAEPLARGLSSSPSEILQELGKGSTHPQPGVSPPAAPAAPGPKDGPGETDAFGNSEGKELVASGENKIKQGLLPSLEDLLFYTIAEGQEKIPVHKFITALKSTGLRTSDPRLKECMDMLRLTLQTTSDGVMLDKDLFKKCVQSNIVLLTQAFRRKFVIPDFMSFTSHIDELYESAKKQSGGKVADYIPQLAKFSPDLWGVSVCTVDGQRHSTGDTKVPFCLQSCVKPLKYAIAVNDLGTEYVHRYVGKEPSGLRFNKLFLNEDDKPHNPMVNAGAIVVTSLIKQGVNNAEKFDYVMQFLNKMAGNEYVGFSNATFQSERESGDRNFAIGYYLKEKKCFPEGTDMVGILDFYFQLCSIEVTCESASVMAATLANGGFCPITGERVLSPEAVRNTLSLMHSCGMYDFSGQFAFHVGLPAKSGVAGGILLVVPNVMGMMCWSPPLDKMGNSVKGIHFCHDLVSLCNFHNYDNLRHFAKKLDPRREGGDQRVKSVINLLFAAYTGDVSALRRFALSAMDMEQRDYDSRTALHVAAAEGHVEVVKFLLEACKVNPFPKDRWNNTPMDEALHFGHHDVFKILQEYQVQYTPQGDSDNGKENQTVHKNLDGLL
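hKGA; 45 mM KH2PO4 pH 8.2 + 0.02% Tween-20; cpd via pin tool; 1 mM Gln soln; GluOx/HRP/Amplex Red; RT 30 min; fluor. t0 & final.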
* marks the source's active call; other numbers are inactive results; u = inconclusive; x = no result shown; [ ] = another dose, or the depositor's remark. Calls follow the shape of the dose curve; as a rule, active = well fitted curve in the direction sought with a large enough effect; inconclusive = small, poorly fitted or top-dose-only effect, or another doubt; inactive = no such curve, though single readings can be large; an effect the other way counts as inactive or inconclusive. Potency is read from the fitted curve at half-maximal effect.

SMILES | Pol beta inh | APE1 inh | Pol kappa inh | Pol eta inh | Pol iota inh | GLS inhibitor
O=c1[nH]c(/C=C2\C=Nc3ccccc32)c(O)n1Cc1ccccc1F | u | 5% | -4% | -14% | 88% | 7.9µM*
C/C(=N\NC(=O)c1ccccc1O)C1C(=O)c2ccccc2C1=O | -22% | -7% | -5% | -13% | 27% | x
CCN1CCCC1CNC(=O)c1cc2c(-c3ccc(Cl)cc3)nn(C)c2s1 (stereo unspecified) | 35µM* | -10% | -20% | 4% | u | 10%
CCN1/C(=C/c2ccc3cccc(C)c3[n+]2CC)Sc2ccccc21 | 50µM* | -2% | -10% | -17% | u | 9%
O=C(Nc1ccc2c(c1)C(=O)NC2=O)c1cccc(C(F)(F)F)c1 | 79µM* | -6% | -23% | -8% | u | -7%
CSc1ccc(/C=N/NC(=O)CN2CCN(Cc3ccccc3Cl)CC2)cc1 | 0.2µM* | 2% | -6% | -10% | 8% | 6%
O=C(Nc1nc(-c2ccco2)c(-c2ccco2)s1)c1ccc(F)cc1F | x | -12% | 50µM* | u | u | 4%
Cc1ccc2c(c1)N(C(=O)CCC(=O)NCc1cccc(F)c1)CC(C)O2 (stereo unspecified) | 1% | x | -14% | -7% | -6% | 5%
CCOc1cc(/C=C2\CN(C)C/C(=C\c3ccc(O)c(OCC)c3)C2=O)ccc1O | 20% | 20% | -26% | 45µM* | u | -3%
Cc1cnc(NC(=O)CSc2nnc(Cc3ccccc3)o2)s1 | -1% | -8% | -7% | -10% | 71µM* | 0%
CC1CCC(NC(=O)c2ccc3c(c2)N(Cc2cccc(F)c2)C(=O)c2ccccc2S3)CC1 (stereo unspecified) | -30% | x | -15%[60.1 µM] | u | 89µM* | -1%
Cc1cc(C)nc(NS(=O)(=O)c2ccc(NC(=O)CN3C(=O)S/C(=C\c4ccccc4)C3=O)cc2)n1 | 8% | 0% | -4% | 0% | 42% | -5%
NS(=O)(=O)c1ccc(NC(=O)COc2cccc3ccccc23)cc1 | -19% | 7% | -6% | 79µM* | 89µM* | 6%
N#Cc1ncc(Cc2ccccc2)nc1C#N | 7% | 16% | -13% | 40µM* | 33% | -3%
Cc1ccn2c(=O)nc(SCC(=O)NCc3ccccc3)nc2c1 | x | -16% | -33% | 22µM* | 45µM* | -8%
CCOc1ccccc1C(=O)N[C@H](C(=O)OCC(=O)Nc1nnc(-c2ccccc2)o1)C(C)C | x | x | -15% | -7% | 87% | -15%
CC1=C(C(=O)Nc2ccccc2C)C(c2ccncc2)n2nc(SCc3ccccc3Cl)nc2N1 (stereo unspecified) | 35% | x | -5% | 8% | -25% | 26%
CC(C)=CCC/C(C)=C/CC/C(C)=C/CC/C(C)=C/CC1=C(C)C(=O)c2ccccc2C1=O | 10% | u | -16% | -11% | 45% | -2%
Oc1c(/C=C/C=C/C=Nc2ccccc2)sc(=S)n1Cc1ccccc1 | -58% | -7% | 79µM* | u | 25µM* | 0%
CC1CCN(S(=O)(=O)c2cccc(C(=O)NC3CCS(=O)(=O)C3)c2)CC1 (stereo unspecified) | 1% | x | -3%[60.1 µM] | 3% | -8% | -12%
Cc1nc2scc(-c3ccccc3)c2c(=O)n1N=C1C=CC(=O)C=C1 | 2% | 1% | -13% | -3% | u | 3.2µM*
Nc1cccc2nc3ccccc3cc12 | 8.9µM* | u | 8% | 14% | -15% | 22%
CN(C)CC(CCC(CN(C)C)C(=O)c1ccccc1)C(=O)c1ccccc1 (stereo unspecified) | 0% | 2% | -3% | -5% | 22µM* | 1%
Cc1ccc(-c2cc(C(=O)NCc3cnn(C)c3)c3cc(Br)ccc3n2)cc1 | -2% | 1% | -7% | 79µM* | -29% | -7%
COc1cc(NCCCC(C)N)c2ncccc2c1 (stereo unspecified) | 32µM* | u | -5% | u | -101% | 23%
SMILES | Pol beta inh | APE1 inh | Pol kappa inh | Pol eta inh | Pol iota inh | GLS inhibitor
Nc1ccc(O)c(C(=O)O)c1 | x | 7.1µM* | 1.1µM* | x | x | 16µM*
O=C1c2cccnc2C(Nc2ccccc2)N1Cc1ccco1 (stereo unspecified) | 0% | -2% | -1% | -25% | 13µM* | -2%
O=C(CSc1ccc2ccccc2c1)NCCc1ccc(O)c(O)c1 | u | -8% | -2% | -7% | 41% | 1.4µM*
COc1ccc(C(=O)CCC(=O)Nc2cc(Cl)c(O)c(Cl)c2)cc1 | 28µM* | -7% | u | 22µM* | 45µM* | -13%
CCN1C(=O)/C(=C\c2ccc(-c3cccc(C(=O)OC)c3)o2)SC1=Nc1ccc(C(=O)O)cc1 | -22% | u | x | x | x | x
CCOC(=O)C1Nc2ccc(C(=O)O)cc2C2C=CCC12 (stereo unspecified) | 16µM* | -9% | 10µM* | 2.8µM* | u | 3.2µM*
O=C(O[C@@H](C(=O)O)[C@@H](OC(=O)c1ccccc1)C(=O)O)c1ccccc1 | x | -9% | -5% | -11% | 18% | -9%
O=C(O)c1ccc(CSc2nnc(-c3ccccc3Cl)n2-c2ccccc2)cc1 | 29% | 1% | 7% | -17% | 57% | -3%
O=C1Nc2ccccc2/C1=C/c1cnc(-c2ccccc2)[nH]1 | 22µM* | 5% | -30% | -30% | u | 75%
CC1CCCC(C)N1C(=O)COC(=O)/C=C/c1ccc(Br)o1 (stereo unspecified) | x | -45% | u | 22µM* | 22µM* | -11%
COc1cc2c(O)cc(C(=O)O)c(-c3cc(OC)c(OC)c(OC)c3)c2cc1OC | x | x | 8% | 89µM* | u | 1%
O=C1C[C@H](c2ccccc2)[C@@H](c2ccc(Br)cc2)O1 | x | -1%[12.4 µM] | x | x | x | x
C=CCNC(=O)N1c2ccccc2Sc2ccccc21 | 2% | 32% | -16% | -1% | u | 6%
C=C(C)CN(CC)C(=O)COc1ccc(S(=O)(=O)Nc2ccc(OC)cc2)cc1 | 4% | -6% | -2% | -9% | 7% | 12%
CC(C)S(=O)(=O)C1=NSC2=NC(=O)/C(=C\c3ccc(-c4ccccc4)o3)C(=N)N21 | 79µM* | 2% | u | 18µM* | -12% | 14%
O=C1c2ccccc2C(=O)c2c(NCc3cccnc3)cccc21 | -2% | 1% | -12% | -1% | 9% | 0%
CC(=O)n1nc(-c2ccco2)nc1SCc1ccccc1 | -2% | -1% | -21% | -4% | u | 1%
CCn1c(C)cc(C(=O)CSc2nnnn2C2CCCC2)c1C | x | -10% | -12% | u | -7% | -9%
CCCN1CCN(CCCNC(=O)c2ccc3c(c2)sc2nc(-c4ccc(OCC)cc4)cn23)CC1 | u | x | -12% | -24% | 79µM* | 3%
COc1cc(/C=N/NC(=O)c2ccc(COc3ccccc3Cl)o2)cc(Br)c1O | 28µM* | -9% | -29% | u | u | -10%
